Results published in paper PMC7862700, “An all-to-all approach to the identification of sequence-specific readers for epigenetic DNA modifications on cytosine”.

How the values were obtained:
Experiment in all cases: DAPPL (digital affinity profiling via proximity ligation, sequencing); 10 mM Tris-HCl pH 7.5, 50 mM NaCl, 1 mM DTT, 4% glycerol, room temperature, 30 min; GST-TFs on glutathione beads, 16-mer random dsDNA library, 0.1% formaldehyde crosslink after washing; high values mean tight binding
Conditions in all cases: protein: recombinant; tags: N-terminal GST; dsDNA, one strand shown
[1] = molecular target: T1, FLI1 (Homo sapiens, UniProt Q01543 1-452)
T1 sequence: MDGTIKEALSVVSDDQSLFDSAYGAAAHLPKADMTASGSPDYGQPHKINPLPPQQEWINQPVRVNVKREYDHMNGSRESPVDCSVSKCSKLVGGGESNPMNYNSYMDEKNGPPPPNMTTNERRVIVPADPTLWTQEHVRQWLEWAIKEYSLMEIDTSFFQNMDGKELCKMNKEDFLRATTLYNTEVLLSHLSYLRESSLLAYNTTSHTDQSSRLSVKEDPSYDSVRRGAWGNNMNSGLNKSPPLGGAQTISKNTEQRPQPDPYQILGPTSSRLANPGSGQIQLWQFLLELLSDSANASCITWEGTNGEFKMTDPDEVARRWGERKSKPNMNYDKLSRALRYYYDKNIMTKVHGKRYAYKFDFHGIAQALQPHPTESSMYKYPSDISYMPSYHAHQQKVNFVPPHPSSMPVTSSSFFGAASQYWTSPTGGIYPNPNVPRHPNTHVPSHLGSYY
Outline: (§1)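 A tag-only sample was pooled with DNA-barcoded human transcription factors that had been expressed in yeast as GST fusions and captured on glutathione beads. The pools were incubated for 30 min at room temperature with 200 nmole of a random double-stranded 16-mer DNA library in Tris/NaCl/DTT/glycerol buffer, then washed, crosslinked with 0.1% formaldehyde, proximity-ligated (BsaI/T4 ligase, 1 h, 37 °C), PCR-amplified and sequenced on an Illumina NextSeq500. Binding signal is each hexamer's read frequency for a factor divided by its frequency for the tag-only sample.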

[2] = molecular target: T2, ELK1 (Homo sapiens, UniProt P19419 1-428)
T2 sequence: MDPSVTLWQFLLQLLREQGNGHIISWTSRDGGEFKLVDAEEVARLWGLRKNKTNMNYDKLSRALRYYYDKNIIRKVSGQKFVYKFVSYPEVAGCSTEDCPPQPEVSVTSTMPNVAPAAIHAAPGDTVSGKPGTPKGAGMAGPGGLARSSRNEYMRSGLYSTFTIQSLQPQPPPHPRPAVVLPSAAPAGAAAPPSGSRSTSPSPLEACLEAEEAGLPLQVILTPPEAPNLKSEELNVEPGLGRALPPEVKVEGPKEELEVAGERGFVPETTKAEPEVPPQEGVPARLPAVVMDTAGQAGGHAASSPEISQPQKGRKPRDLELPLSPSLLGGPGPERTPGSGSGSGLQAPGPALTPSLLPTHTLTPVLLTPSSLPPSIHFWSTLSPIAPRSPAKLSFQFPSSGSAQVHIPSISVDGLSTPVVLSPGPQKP
Outline: as §1

[3] = molecular target: T3, GABPA (Homo sapiens, UniProt Q06546 1-454)
T3 sequence: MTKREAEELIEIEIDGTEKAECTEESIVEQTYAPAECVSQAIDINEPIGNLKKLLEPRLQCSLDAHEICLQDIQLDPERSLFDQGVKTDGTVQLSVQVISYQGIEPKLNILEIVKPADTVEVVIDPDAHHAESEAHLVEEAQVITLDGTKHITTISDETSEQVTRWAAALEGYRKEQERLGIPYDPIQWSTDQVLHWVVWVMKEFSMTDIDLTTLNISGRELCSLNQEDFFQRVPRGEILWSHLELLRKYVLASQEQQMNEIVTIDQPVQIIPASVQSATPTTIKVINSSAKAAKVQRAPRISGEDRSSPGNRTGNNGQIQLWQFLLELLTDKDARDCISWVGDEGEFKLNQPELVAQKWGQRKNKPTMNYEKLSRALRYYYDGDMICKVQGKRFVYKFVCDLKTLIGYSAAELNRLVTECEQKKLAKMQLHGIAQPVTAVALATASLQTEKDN
Outline: as §1

[4] = molecular target: T4, ERG (Homo sapiens, UniProt P11308 1-479)
T4 sequence: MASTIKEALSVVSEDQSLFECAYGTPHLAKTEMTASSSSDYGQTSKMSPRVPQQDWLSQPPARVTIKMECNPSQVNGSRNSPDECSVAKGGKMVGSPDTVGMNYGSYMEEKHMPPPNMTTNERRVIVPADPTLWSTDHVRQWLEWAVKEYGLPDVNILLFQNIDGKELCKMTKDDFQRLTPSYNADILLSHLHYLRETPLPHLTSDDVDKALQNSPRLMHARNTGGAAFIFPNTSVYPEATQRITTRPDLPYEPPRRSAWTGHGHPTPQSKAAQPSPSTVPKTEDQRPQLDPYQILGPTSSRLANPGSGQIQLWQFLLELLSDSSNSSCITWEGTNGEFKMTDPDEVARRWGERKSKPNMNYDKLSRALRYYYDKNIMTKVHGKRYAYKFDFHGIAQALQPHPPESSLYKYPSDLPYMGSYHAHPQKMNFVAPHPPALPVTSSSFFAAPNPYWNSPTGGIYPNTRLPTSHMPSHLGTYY
Outline: as §1

[5] = molecular target: ELF1 (Homo sapiens, UniProt P32519 1-619)
Outline: as §1

[6] = molecular target: T5, EHF (Homo sapiens, UniProt Q9NZC4 1-300)
T5 sequence: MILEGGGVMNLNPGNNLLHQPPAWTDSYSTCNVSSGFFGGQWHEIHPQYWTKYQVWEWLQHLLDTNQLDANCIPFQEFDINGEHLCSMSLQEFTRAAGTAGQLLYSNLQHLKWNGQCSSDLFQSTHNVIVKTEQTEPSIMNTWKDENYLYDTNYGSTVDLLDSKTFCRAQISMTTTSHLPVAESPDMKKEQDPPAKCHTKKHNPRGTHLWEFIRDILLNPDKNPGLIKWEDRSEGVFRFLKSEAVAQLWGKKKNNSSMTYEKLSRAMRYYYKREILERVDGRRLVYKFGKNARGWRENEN
Outline: as §1

[7] = molecular target: SPI1 (Homo sapiens, UniProt P17947 1-270)
Outline: as §1

[8] = molecular target: SPIB (Homo sapiens, UniProt Q01892 1-262)
Outline: as §1

[9] = molecular target: T6, ELK3 (Homo sapiens, UniProt P41970 1-407)
T6 sequence: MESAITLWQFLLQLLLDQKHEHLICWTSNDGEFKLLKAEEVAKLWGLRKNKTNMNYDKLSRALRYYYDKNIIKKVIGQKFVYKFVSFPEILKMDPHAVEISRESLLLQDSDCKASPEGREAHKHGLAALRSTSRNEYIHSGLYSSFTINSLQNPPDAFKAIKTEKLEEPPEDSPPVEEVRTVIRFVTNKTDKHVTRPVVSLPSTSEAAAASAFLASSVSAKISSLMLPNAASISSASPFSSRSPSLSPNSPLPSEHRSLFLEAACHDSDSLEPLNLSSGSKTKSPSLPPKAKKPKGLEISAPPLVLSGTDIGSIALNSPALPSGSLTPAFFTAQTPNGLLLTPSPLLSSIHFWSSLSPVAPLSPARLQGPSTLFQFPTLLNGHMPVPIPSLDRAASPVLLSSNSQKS
Outline: as §1

Chain of SPIB (Q01892 whole entry): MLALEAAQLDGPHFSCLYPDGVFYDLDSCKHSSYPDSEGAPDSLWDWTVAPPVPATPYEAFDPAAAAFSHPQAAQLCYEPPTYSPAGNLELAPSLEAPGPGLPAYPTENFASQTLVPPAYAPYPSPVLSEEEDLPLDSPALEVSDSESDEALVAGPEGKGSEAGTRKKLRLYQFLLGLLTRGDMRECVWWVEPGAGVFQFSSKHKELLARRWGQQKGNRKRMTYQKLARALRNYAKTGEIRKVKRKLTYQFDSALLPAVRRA
Chain of ELF1 (P32519 whole entry): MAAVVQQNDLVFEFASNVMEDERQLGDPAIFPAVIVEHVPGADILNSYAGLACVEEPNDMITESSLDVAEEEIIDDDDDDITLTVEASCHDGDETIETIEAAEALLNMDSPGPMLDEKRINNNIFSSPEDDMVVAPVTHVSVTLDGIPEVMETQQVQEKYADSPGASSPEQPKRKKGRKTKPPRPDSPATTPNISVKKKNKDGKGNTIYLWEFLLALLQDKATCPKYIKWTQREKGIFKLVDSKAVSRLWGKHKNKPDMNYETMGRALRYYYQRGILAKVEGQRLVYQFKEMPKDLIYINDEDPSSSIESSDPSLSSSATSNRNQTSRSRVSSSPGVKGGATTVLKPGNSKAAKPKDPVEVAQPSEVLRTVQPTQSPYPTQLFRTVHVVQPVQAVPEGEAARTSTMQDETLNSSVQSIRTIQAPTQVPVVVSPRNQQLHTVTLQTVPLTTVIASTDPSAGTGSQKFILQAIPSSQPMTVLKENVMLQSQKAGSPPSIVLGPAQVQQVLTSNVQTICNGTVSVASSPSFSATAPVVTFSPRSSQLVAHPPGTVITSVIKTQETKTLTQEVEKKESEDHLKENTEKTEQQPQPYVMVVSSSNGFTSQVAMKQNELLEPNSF

Sequence | binding signal [1] | binding signal [2] | binding signal [3] | binding signal [4] | binding signal [5] | binding signal [6] | binding signal [7] | binding signal [8] | binding signal [9]
CTCACT | 1.61 fold enrichment (6-mer frequency, TF over GST control) | 1.76 fold enrichment (6-mer frequency, TF over GST control) | 1.59 fold enrichment (6-mer frequency, TF over GST control) | 1.57 fold enrichment (6-mer frequency, TF over GST control) | 1.49 fold enrichment (6-mer frequency, TF over GST control) | 1.56 fold enrichment (6-mer frequency, TF over GST control) | 1.68 fold enrichment (6-mer frequency, TF over GST control) | 1.66 fold enrichment (6-mer frequency, TF over GST control) | 1.5 fold enrichment (6-mer frequency, TF over GST control)
CTACAA | 1.17 fold enrichment (6-mer frequency, TF over GST control) | 1.13 fold enrichment (6-mer frequency, TF over GST control) | 1.2 fold enrichment (6-mer frequency, TF over GST control) | 1.08 fold enrichment (6-mer frequency, TF over GST control) | 1.13 fold enrichment (6-mer frequency, TF over GST control) | 1.14 fold enrichment (6-mer frequency, TF over GST control) | 1.09 fold enrichment (6-mer frequency, TF over GST control) | 1.15 fold enrichment (6-mer frequency, TF over GST control) | 1.03 fold enrichment (6-mer frequency, TF over GST control)
ATCTTT | 1.26 fold enrichment (6-mer frequency, TF over GST control) | 1.24 fold enrichment (6-mer frequency, TF over GST control) | 1.22 fold enrichment (6-mer frequency, TF over GST control) | 1.21 fold enrichment (6-mer frequency, TF over GST control) | 1.19 fold enrichment (6-mer frequency, TF over GST control) | 1.27 fold enrichment (6-mer frequency, TF over GST control) | 1.21 fold enrichment (6-mer frequency, TF over GST control) | 1.23 fold enrichment (6-mer frequency, TF over GST control) | 1.22 fold enrichment (6-mer frequency, TF over GST control)
CATGGT | 1.25 fold enrichment (6-mer frequency, TF over GST control) | 1.29 fold enrichment (6-mer frequency, TF over GST control) | 1.29 fold enrichment (6-mer frequency, TF over GST control) | 1.38 fold enrichment (6-mer frequency, TF over GST control) | 1.21 fold enrichment (6-mer frequency, TF over GST control) | 1.22 fold enrichment (6-mer frequency, TF over GST control) | 1.27 fold enrichment (6-mer frequency, TF over GST control) | 1.26 fold enrichment (6-mer frequency, TF over GST control) | 1.3 fold enrichment (6-mer frequency, TF over GST control)
TTTTGA | 1.13 fold enrichment (6-mer frequency, TF over GST control) | 1.18 fold enrichment (6-mer frequency, TF over GST control) | 1.13 fold enrichment (6-mer frequency, TF over GST control) | 1.11 fold enrichment (6-mer frequency, TF over GST control) | 1.17 fold enrichment (6-mer frequency, TF over GST control) | 1.17 fold enrichment (6-mer frequency, TF over GST control) | 1.13 fold enrichment (6-mer frequency, TF over GST control) | 1.04 fold enrichment (6-mer frequency, TF over GST control) | 1.06 fold enrichment (6-mer frequency, TF over GST control)
GACATT | 1.16 fold enrichment (6-mer frequency, TF over GST control) | 1.17 fold enrichment (6-mer frequency, TF over GST control) | 1.12 fold enrichment (6-mer frequency, TF over GST control) | 1.15 fold enrichment (6-mer frequency, TF over GST control) | 1.16 fold enrichment (6-mer frequency, TF over GST control) | 1.11 fold enrichment (6-mer frequency, TF over GST control) | 1.13 fold enrichment (6-mer frequency, TF over GST control) | 1.16 fold enrichment (6-mer frequency, TF over GST control) | 1.02 fold enrichment (6-mer frequency, TF over GST control)
CATTTC | 1.8 fold enrichment (6-mer frequency, TF over GST control) | 1.86 fold enrichment (6-mer frequency, TF over GST control) | 1.64 fold enrichment (6-mer frequency, TF over GST control) | 2.07 fold enrichment (6-mer frequency, TF over GST control) | 1.63 fold enrichment (6-mer frequency, TF over GST control) | 1.77 fold enrichment (6-mer frequency, TF over GST control) | 1.97 fold enrichment (6-mer frequency, TF over GST control) | 1.85 fold enrichment (6-mer frequency, TF over GST control) | 1.67 fold enrichment (6-mer frequency, TF over GST control)
CGCCCC | 1.12 fold enrichment (6-mer frequency, TF over GST control) | 1.17 fold enrichment (6-mer frequency, TF over GST control) | 1.11 fold enrichment (6-mer frequency, TF over GST control) | 1.14 fold enrichment (6-mer frequency, TF over GST control) | 1.22 fold enrichment (6-mer frequency, TF over GST control) | 1.19 fold enrichment (6-mer frequency, TF over GST control) | 1.18 fold enrichment (6-mer frequency, TF over GST control) | 1.1 fold enrichment (6-mer frequency, TF over GST control) | 1.18 fold enrichment (6-mer frequency, TF over GST control)
